# Laboratory results published in paper PMC5700166.
# Residue numbers refer to the chain shown, from its start.
# Key:
# Test in all cases: protein-binding microarray (PBM); PBM: ~300 nM protein, 6 mM HEPES pH 7.8, 80 mM KCl, 0.5 mM EDTA, 0.5 mM EGTA, 6% glycerol, 35 ng/ul poly-dIdC, 1% milk, 1 h, room temperature; Ap Aiptasia and Nv Nematostella (sea anemones) / Co Capsaspora / Aq Amphimedon (sponge) / Dm Drosophila / Hu human; RHD is the Rel homology domain; high values mean tight binding
# Conditions in all cases: dsDNA, one strand shown
# GST-Ap-NF-kB RHD = biological target: T1, GST-Ap-NF-kB RHD (Exaiptasia pallida (Aiptasia), UniProt A0A913YAJ5 2-422)
# T1 sequence: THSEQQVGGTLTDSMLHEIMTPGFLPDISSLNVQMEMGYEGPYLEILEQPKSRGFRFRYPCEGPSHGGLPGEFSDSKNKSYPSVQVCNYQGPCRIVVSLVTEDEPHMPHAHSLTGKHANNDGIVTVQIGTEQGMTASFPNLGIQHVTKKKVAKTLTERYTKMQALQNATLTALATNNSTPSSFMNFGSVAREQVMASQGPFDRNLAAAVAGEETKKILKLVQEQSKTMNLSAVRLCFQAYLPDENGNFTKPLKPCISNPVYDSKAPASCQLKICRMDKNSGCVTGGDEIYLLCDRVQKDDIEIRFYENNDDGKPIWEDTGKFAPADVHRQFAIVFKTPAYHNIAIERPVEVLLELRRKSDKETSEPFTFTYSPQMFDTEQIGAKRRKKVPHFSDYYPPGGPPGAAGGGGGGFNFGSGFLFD
# [1] = biological target: T2, GST-Nv-NF-kB (Cys allele) (Nematostella vectensis, UniProt E5G601 2-411)
# T2 sequence: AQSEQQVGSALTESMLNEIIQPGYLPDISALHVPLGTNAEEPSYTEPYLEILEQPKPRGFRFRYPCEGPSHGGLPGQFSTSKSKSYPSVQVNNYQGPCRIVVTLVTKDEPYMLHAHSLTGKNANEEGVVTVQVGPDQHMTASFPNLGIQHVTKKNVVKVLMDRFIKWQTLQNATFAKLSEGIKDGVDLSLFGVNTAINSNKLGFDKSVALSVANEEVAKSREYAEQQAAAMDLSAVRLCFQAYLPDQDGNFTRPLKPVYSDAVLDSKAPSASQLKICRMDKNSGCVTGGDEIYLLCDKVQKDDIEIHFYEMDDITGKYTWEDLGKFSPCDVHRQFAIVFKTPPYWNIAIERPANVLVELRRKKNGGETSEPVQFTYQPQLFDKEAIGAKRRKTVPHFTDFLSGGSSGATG
# [2] = biological target: T3, GST-Nv-NF-kB (Ser allele) (Nematostella vectensis, UniProt A7UNT2 2-411)
# T3 sequence: T2 sequence with Q21R, C66S, S207N, E215Q, V217A, E225K, A268E, D399E
# GST-Co-NF-kB = biological target: T4, GST-Co-NF-kB (Capsaspora owczarzaki, UniProt F1ARL5 200-546)
# T4 sequence: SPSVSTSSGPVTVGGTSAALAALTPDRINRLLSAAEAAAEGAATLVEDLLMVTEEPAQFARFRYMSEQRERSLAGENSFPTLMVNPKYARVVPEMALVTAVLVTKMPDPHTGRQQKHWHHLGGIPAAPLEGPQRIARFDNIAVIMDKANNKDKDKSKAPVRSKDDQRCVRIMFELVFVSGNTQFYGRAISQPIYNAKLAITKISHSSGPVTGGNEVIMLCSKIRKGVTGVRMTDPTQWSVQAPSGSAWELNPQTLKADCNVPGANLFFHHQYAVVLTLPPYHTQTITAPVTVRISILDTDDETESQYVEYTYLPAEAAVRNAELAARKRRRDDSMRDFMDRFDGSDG
# GST-Dm-Relish = biological target: T5, GST-Dm-Relish (Drosophila melanogaster, UniProt Q94527 99-473)
# T5 sequence: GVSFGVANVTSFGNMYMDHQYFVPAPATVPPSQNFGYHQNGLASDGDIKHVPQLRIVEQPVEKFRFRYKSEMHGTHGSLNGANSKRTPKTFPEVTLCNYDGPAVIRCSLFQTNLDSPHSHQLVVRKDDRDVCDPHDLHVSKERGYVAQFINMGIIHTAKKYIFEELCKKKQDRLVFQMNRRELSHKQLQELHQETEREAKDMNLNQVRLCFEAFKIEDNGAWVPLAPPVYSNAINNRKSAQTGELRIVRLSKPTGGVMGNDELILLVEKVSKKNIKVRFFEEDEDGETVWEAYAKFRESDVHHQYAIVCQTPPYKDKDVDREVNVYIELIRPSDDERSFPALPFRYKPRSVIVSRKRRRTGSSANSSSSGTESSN
# GST-Aq-NF-kB = biological target: T6, GST-Aq-NF-kB (Amphimedon queenslandica, UniProt A9Y5G7 2-389)
# T6 sequence: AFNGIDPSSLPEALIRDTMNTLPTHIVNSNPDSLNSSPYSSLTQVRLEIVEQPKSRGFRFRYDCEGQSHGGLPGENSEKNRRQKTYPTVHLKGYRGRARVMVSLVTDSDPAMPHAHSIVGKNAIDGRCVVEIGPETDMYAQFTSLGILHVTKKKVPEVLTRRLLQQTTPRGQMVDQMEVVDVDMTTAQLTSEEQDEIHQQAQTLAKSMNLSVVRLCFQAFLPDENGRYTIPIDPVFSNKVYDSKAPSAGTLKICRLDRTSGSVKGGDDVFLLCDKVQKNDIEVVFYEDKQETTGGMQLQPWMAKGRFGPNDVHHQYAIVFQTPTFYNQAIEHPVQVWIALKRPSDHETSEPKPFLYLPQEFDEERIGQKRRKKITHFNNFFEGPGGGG
# GST-Hu-p50 = GST-Hu-p50 (Homo sapiens, UniProt P19838 7-356)
# Chain of GST-Hu-p50 (P19838 7-356): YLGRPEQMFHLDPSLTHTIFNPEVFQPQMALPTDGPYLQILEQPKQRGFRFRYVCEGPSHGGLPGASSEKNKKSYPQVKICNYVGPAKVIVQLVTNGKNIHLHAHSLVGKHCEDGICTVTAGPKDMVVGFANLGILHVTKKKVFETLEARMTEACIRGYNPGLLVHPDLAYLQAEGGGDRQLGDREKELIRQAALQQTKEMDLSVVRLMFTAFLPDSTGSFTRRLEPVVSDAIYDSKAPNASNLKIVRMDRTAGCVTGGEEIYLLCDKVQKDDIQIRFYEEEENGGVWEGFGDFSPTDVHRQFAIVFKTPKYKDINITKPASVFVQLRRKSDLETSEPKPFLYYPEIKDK
Sequence,binding signal (GST-Ap-NF-kB RHD) [z-score],binding signal [1] [z-score],binding signal [2] [z-score],binding signal (GST-Co-NF-kB) [z-score],binding signal (GST-Dm-Relish) [z-score],binding signal (GST-Aq-NF-kB) [z-score],binding signal (GST-Hu-p50) [z-score]
CCGATTAACATCAGAATCCCCCCTGATGTTAATCGGGTCTTGATTCGCTTGACGCTGCTG,9.22,7.84,8.55,7.63,8.81,7.37,7.06
CCGATTAACATCAGGGGGGTGCATGATGTTAATCGGGTCTTGATTCGCTTGACGCTGCTG,4.21,2.54,3.71,3.47,4.16,3.59,3.86
CCGATTAACATCACCGGGGATAGTGATGTTAATCGGGTCTTGATTCGCTTGACGCTGCTG,3.55,2.68,3.34,3.83,2.1,1.82,2.98
CCGATTAACATCAGGGAAAGTACTGATGTTAATCGGGTCTTGATTCGCTTGACGCTGCTG,3.95,6.4,6.18,2.93,8.65,7.76,5.43
CCGATTAACATCAGGGGATTTACTGATGTTAATCGGGTCTTGATTCGCTTGACGCTGCTG,8.92,9.25,10.4,3.45,10.5,7.83,7.61
CCGATTAACATCACCCTGGGAAATGATGTTAATCGGGTCTTGATTCGCTTGACGCTGCTG,1.68,1.49,1.51,3.42,1.08,1.74,2.25
CCGATTAACATCACGGCATTCCCTGATGTTAATCGGGTCTTGATTCGCTTGACGCTGCTG,2,2.64,2.35,1.73,2.31,3.81,1.4
CCGATTAACATCAGACTTTCCCATGATGTTAATCGGGTCTTGATTCGCTTGACGCTGCTG,3,4.28,3.69,2.74,1.53,4.28,3.45
CCGATTAACATCAGGGGATTTTATGATGTTAATCGGGTCTTGATTCGCTTGACGCTGCTG,10.4,11.7,12.7,4.81,9.55,8.66,8.09
CCGATTAACATCACGAATCCCCCTGATGTTAATCGGGTCTTGATTCGCTTGACGCTGCTG,8.06,6.45,7.96,5.16,6.03,5.26,6.72
CCGATTAACATCAATGCCCCCCCTGATGTTAATCGGGTCTTGATTCGCTTGACGCTGCTG,5.2,2.82,3.53,5.03,4.02,4.04,4.02
